Experimental data as given in PubChem BioAssay AID449748 (Broad Institute, 2010).
Out of some 2,200 compounds screened, about 2,200 (100%) were called active. The set was probably picked from earlier hits. The list shows a part of the results. Measured potencies and affinities stand elsewhere. Results filed as inconclusive are left out. The rule behind the calls is not given here.

Test: PubChem AID 449748
Conditions: cancer stem cell-like cells viability, luminescence; series mostly up to 19.5 µM; activity change, negative = inhibition: at the top concentration
In the case of `CSc1ccccc1C(=O)Nc1cc(C)ccc1C`, the “activity change, negative = inhibition” value was 31.1% (inactive).
